Screening results (PubChem BioAssay)
Wnt act – activators of Wnt/beta-catenin signaling | Wnt/beta-catenin reporter cell assay, activator, plate reader | activation, % at 9.35 µM | 300,000 compounds, 1.2% hits; in the data active means activation above about 30%, passing the limit was not always enough;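 further: 0% = neutral control wells and 100% = positive control wells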
MITF TRPM1 HTS – increases MITF-driven TRPM1 promoter luciferase signal; SK-MEL-5 TRPM1-promoter luciferase, 24 h; % of positive control, neutral wells = 0; activation, % at 12.5 µM; 300,000 compounds, 0.75% hits;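 active means mean activation of at least 80% with every replicate also reaching 80%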;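 further: 0% = neutral control wells and 100% = parthenolide positive control wells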
miR-122 sensor – miR-122 inhibition in Huh7 cells; Huh7 miR-122 Renilla luciferase sensor, 48 h; neutral wells = 0, positive control = 100; AID 602342; 340,000 compounds, 0.3% hits; activation (reporter increase), % at 12.5 µM;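 active means mean replicate activation score at least 90 and every replicate individually at or above 90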;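 further: higher luciferase means less miR-122 activity so hits act as miR-122 inhibitors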
DYRK1A inh – blocks rat Dyrk1A kinase activity. inhibition, % at 12.5 µM. 310,000 compounds, 0.43% hits. ADP-Glo luminescence, NFATc1 peptide. Q63470. AID 504441;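 further: plate controls were vehicle with enzyme for no effect and no enzyme for full effect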
NSD2 HMT inh – blocks human histone methyltransferase NSD2; O96028; NSD2 peptide methylation, AlphaScreen, 120 min; inhibition, % at 12.5 µM; 310,000 compounds, 0.54% hits; AID 743445
Target sequence (O96028 whole entry, looked up): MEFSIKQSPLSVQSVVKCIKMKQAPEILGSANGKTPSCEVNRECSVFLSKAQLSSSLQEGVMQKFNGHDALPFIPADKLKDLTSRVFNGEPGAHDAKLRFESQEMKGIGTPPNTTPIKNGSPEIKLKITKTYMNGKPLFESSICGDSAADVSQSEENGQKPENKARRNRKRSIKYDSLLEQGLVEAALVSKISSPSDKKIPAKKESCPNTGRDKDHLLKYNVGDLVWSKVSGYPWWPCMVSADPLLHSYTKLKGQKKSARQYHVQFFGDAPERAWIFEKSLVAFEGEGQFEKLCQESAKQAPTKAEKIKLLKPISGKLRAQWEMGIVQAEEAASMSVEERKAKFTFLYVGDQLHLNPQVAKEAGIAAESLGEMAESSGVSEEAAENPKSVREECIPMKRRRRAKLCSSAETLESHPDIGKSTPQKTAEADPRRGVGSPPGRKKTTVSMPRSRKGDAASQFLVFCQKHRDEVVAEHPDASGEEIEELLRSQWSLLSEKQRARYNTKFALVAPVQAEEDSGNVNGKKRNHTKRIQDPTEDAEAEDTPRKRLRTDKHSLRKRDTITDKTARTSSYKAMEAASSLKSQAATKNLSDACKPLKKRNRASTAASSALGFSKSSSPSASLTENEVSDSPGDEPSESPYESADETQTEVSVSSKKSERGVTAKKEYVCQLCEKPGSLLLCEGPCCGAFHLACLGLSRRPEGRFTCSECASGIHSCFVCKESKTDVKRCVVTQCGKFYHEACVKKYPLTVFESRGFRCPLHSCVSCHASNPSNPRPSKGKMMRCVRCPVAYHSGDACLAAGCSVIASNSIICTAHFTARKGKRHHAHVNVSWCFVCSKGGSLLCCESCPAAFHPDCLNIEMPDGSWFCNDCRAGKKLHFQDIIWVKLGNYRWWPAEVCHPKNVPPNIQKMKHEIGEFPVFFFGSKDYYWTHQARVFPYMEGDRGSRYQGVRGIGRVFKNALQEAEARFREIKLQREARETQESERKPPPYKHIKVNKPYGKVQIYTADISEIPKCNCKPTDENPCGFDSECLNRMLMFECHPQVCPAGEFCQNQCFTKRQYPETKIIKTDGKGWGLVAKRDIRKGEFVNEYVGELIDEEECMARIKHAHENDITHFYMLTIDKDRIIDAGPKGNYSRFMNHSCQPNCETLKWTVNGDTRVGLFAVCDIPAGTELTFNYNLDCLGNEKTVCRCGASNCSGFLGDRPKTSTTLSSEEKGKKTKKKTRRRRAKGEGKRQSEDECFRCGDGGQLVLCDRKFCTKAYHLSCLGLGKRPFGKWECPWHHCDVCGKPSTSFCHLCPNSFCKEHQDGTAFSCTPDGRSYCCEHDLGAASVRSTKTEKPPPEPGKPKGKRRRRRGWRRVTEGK
INS-1E GSIS act – GLuc luminescence reporter in INS-1E cells, primary screen for activators of glucose-dependent secretion of insulin. INS-1E GLuc reporter insulin secretion, 2-3 h. activation, % at 16.6 µM. 370,000 compounds, 0.61% hits. AID 743287;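 active means lowest replicate activation of at least 40%, so every replicate reaches that level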;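 further: 0% = median of neutral control wells and 100% = median of IBMX positive control wells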
* marks the source's active call; other numbers are inactive results; ? = inconclusive; · = no result given; ! = a repeat was not active; [ ] = remark or other dose. Hits are enriched below; roughly 2.4% of the tested compounds scored in any of these assays. Unless noted, no stated cut-off is given here; in the data, active means inhibition above about 50%; inactive means the rest.

SMILES	Wnt act	MITF TRPM1 HTS	miR-122 sensor	DYRK1A inh	NSD2 HMT inh	INS-1E GSIS act
COC(=O)C1=C(C)N(Cc2cccc(C(F)(F)F)c2)C(=NCC2CC2)NC1c1cccc(C(F)(F)F)c1 (stereo not drawn)	-28.2	·	·	·	·	420.4*
CN(C)c1ccnc2sc3c(NCC(O)CO)ncnc3c12 (stereo not drawn)	-10.3	3.8	·	17.8	27.7	-2.4
CN(C)c1ccc(N=Nc2ccc(S(N)(=O)=O)cc2)cc1	42.4*	67.3	-9.3	1.1	1.8	-2.4
O=C(COC(=O)c1ccc([N+](=O)[O-])s1)Nc1ccc(F)cc1	3.7	-9.3	0.2	1.9	·	-23.5
Cc1nn2cc(-c3ccc(Cl)cc3)cnc2c1Cl	32.2*	126.2*	-3.0	·	-3.8	2.7
CCOc1cc(N2CCOCC2)c(OCC)cc1NS(=O)(=O)c1ccc(Cl)s1	-4.6	-25.2	113.5*	-1.3	-4.3	·
CCc1ccc(N(C2C=CS(=O)(=O)C2)S(=O)(=O)c2ccccc2)cc1 (stereo not drawn)	·	-16.9	-6.3	-5.7	-2.3	86.2*
CCN(CC)C(=O)c1sc(NC(=O)c2ccoc2C)c(C(=O)OC)c1C	·	-2.7	1.6	9.8	-0.7	·
Brc1ccccc1-n1nnc(-c2cnc3ccccc3c2)n1	42.7*	44.3	·	8.8	·	·
CCOc1ccc(-c2nnc(-c3ccccc3)o2)cc1	·	2.4	-9.3	-8.3	0.2	·
Fc1ccc(-n2nnc(-c3ccccc3)n2)cc1	-1.2	5.2	6.6	-0.8	-2.0	3.6
COc1cccc(-c2cnc3cccnn23)c1	-2.5	·	-1.4	·	-11.9	25.5
O=[N+]([O-])c1cccc(-c2ccc(C(=S)N3CCOCC3)o2)c1	-3.1	22.8	-7.5	42.5	13.1	2.6
O=c1c2ccccc2ncn1CCCOc1ccccc1[N+](=O)[O-]	21.6	65.3	-0.6	2.6	7.6	-3.0
O=C(NC1CCCCC1)c1cc(-c2ccc(Cl)cc2)on1	9.5	67.4	·	0.4	1.0	3.9
O=C(COc1ccc(C(=O)c2ccccc2)cc1)NC1CCCCCC1	48.6*	-8.0	·	-6.9	-3.0	-26.4
O=C(NC1CCCC1)c1cc(-c2ccccc2Cl)on1	?	61.5	1.7	-2.2	-6.0	-7.9
CC(C)(C)c1nnc(NC(=O)c2ccc3c(c2)OCO3)s1	?	121.2*	5.2	5.8	4.0	25.2
COC(=O)c1nc(Cl)c(Cl)c(N)c1Cl	-1.7	-24.1	·	-1.1	-2.6	66.1
C[C@H](O)C#Cc1ccc2c(c1)O[C@@H](CN(C)C(=O)CC1CC1)[C@@H](C)CN([C@@H](C)CO)S2(=O)=O	·	·	2.6[16.7 µM]	·	·	7.3
CC(C)c1cc(CNC(=O)CCc2nnc(CCCc3ccccc3)o2)on1	?	51.5	·	1.9	-1.9	-9.6
CCOC(=O)CN(C(=O)CSc1nnc(-c2ccncc2)n1CCCN(C)C)c1ccccc1	35.9*	·	·	1.5	-0.2	·
C=CCn1c(C)cc(-c2csc(NC(=O)C3=COCCO3)n2)c1C	-13.9	119.6*	-0.7	11.2	2.1	1.6
O=[N+]([O-])c1nn(-c2ccccc2)n(O)c1=NCc1ccc2c(c1)OCO2	-11.6	5.2	-4.3	9.5	26.1	·
C[C@@H]1CN([C@@H](C)CO)C(=O)Cc2cc(NC(=O)Nc3ccc(F)cc3)ccc2O[C@H]1CN(C)C(=O)Nc1ccc(F)cc1	·	·	-0.1[16.7 µM]	·	·	-6.1
SMILES	Wnt act	MITF TRPM1 HTS	miR-122 sensor	DYRK1A inh	NSD2 HMT inh	INS-1E GSIS act
Cc1ccc(C)c(S(=O)(=O)/N=C2\C=C(NS(=O)(=O)c3ccccc3)C(=O)c3ccccc32)c1	-2.8	-12.4	17.3	2.4	96.9*	2.3
CS(=O)(=O)N1[C@@H]2c3ccc(-c4cccc(F)c4)c(=O)n3C[C@H]1[C@H](CO)[C@H]2C(=O)N1CCOCC1	·	·	-1.2[16.7 µM]	·	·	-10.7
O=c1c2ccccc2oc2ccccc12	-0.9	·	-4.0	·	·	15.2
CN1CCN(C(=O)C[C@@H]2CC[C@@H](NS(=O)(=O)c3cccc(F)c3)[C@@H](CO)O2)CC1	·	·	·	·	·	15.7
CC(C(=O)Nc1ccc2[nH]c(=O)[nH]c2c1)N1CCN(Cc2ccc3c(c2)OCO3)CC1 (stereo not drawn)	1.8	12.4	-4.0	-0.2	·	60.4*
CCC(=O)N1C[C@@H](O)COC[C@H]2O[C@@H](CC(=O)N3CCCCC3)CC[C@@H]21	·	·	7.9[16.7 µM]	·	·	9.3
O=C(CSc1nnnn1-c1ccc(Cl)cc1)NC(=O)Nc1ccc2c(c1)OCCO2	38.4*	75.6	9.2	4.6	·	3.0
Fc1ccc(-c2ccc(C3[C@@H]4CN(Cc5ccccc5)C[C@H]3N4)cc2)cc1 (stereo partly drawn)	·	·	·	·	·	75.4*!
CCOC(=O)c1cc(S(=O)(=O)NC2CCCCC2)cn1C	-0.7	-2.3	?	-3.9	-12.2	-6.0
C[C@@H]1CN(C)C(=O)Cc2ccccc2O[C@@H]1CN(C)S(C)(=O)=O	·	·	·	·	·	10.6
COC(=O)C1=C(C)N(Cc2ccc(C(F)(F)F)cc2)C(=NCc2ccccc2)NC1c1cccc(C(F)(F)F)c1 (stereo not drawn)	-28.2	·	·	·	·	158.3*
CC1CC1C(=O)OCC(=O)N(C)CC(=O)Nc1ccc(F)cc1 (stereo not drawn)	1.8	-8.9	-1.5	-1.5	2.1	14.3
CCOc1ccc(N/C(C)=C/C(=O)c2ccc3c(c2)OCCO3)cc1	46.5*	60.9	·	-9.2	-0.3	3.1
COC(=O)c1c(NC(=O)c2ccco2)sc(C(=O)Nc2ccc(F)cc2)c1C	25.4	109.4*	·	-6.7	25.2	7.8
COc1ccc(F)cc1S(=O)(=O)NC1CCCCCC1	·	2.8	104.7*	-3.7	·	·
CCSc1nnc2ccc(-c3cccs3)nn12	-1.0	19.7	6.7	8.5	-1.9	42.5*
Cc1ccn2c(=O)nc(SCC(=O)N3CCC(C)CC3)nc2c1	-1.2	0.9	3.4	1.6	3.7	-5.0
CCOc1cc(C)c(Cl)cc1S(=O)(=O)NCc1ccco1	·	·	116.4*	3.0	2.8	·
Cc1ccc(C(=O)c2sc(Nc3ccccc3)c(C#N)c2N)cc1	-1.1	-15.8	·	0.3	3.1	42.7*
Cc1ccc(C(CC(=O)O)NC(=O)c2ccc(S(=O)(=O)N3CC(C)OC(C)C3)cc2)cc1 (stereo not drawn)	0.6	0.0	-0.4	·	1.0	58.4*
O=C(c1cc(-c2ccc(Cl)cc2)on1)N1CCOCC1	·	33.0	1.7	4.2	-4.6	15.8
COc1ccc2c3c([nH]c2c1)[C@H](CO)N(C(=O)c1ccccn1)CC31CN(C(=O)C2CCCCC2)C1	·	·	·	·	·	13.8
N#Cc1ccc(NC(=S)N2CCC3CC2c2cc(-c4ccc5c(c4)OCO5)ccc23)cc1 (stereo not drawn)	-1.6	·	109.7*	·	·	-43.8
C[C@H](CO)N1C[C@H](C)[C@@H](CN(C)S(=O)(=O)c2ccc(Cl)cc2)Oc2c(NC(=O)c3cnccn3)cccc2C1=O	·	·	0.2[16.7 µM]	·	·	12.0
COc1ccc2c(c1OC)C(=O)N1c3ccccc3SC21 (stereo not drawn)	·	42.1	6.0	-3.2	·	114.5*
